In the library only some 22% were active in any assay of this set; here they are far more common.
CYP2C9 inh = inhibitors of human CYP2C9. P11712. CYP2C9 Supersomes, luciferin-H conversion, luminescence. inhibition, % at 5 µM. actives 20% (n = 96,000). AID 777;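 active means blocking of liver enzyme CYP2C9 beyond about 50% at 5 µM, limit read from the data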
CYP2C9 act = activators of human CYP2C9; AID 1024; activation factor at 5 µM; actives 1.4% (n = 96,000); recombinant CYP2C9, luciferin-H conversion, luminescence; hits give high values; factor 1 = untreated enzyme, 0 = blocked;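 active means activation factor of 2 or more for CYP2C9 at a 5 µM dose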;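 further: 0 = sulfaphenazole-blocked wells and 1 = vehicle-only wells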
CYP2C19 act = activators of human cytochrome P450 2C19. recombinant CYP2C19, luciferin-H EGE luminescence; hits give high values; 0 = fully inhibited enzyme, 1 = untreated enzyme. activation factor at 5 µM. 96,000 tested, under 10 active;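 active means activation factor of at least 2 at 5 µM in the primary screen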;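 further: 0 = wells with 2.5 mM tranylcypromine and 1 = vehicle-only wells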
Target sequence (P33261 whole entry, looked up): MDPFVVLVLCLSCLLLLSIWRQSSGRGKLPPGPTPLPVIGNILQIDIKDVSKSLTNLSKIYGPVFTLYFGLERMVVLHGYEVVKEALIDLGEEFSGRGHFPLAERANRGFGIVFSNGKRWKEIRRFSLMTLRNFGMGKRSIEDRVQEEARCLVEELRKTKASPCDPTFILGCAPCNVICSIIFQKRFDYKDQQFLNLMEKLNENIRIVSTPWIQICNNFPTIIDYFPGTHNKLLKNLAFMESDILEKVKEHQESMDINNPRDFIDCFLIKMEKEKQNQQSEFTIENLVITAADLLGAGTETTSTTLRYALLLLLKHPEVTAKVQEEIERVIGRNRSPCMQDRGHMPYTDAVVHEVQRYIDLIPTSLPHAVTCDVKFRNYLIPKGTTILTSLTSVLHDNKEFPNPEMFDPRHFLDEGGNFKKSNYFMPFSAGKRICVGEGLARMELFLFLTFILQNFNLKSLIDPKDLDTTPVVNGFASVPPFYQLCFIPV
Measles CPE = protection of cells from measles virus | Measles virus-infected cells, CPE protection, absorbance | protection (pct of control), % at 4 µM | actives 1.5% (n = 140,000) | AID 841; in the data active means protection mostly above about 24%, no sharp cut-off; inactive means mostly below about 26%
CYP2C19 inh = blocks human cytochrome P450 2C19; P33261; CYP2C19 Supersomes, luciferin-H EGE luminescence, 30 min; inhibition, % at 5 µM; actives 21% (n = 96,000);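 active means CYP2C19 inhibition above a set limit at 5 µM in the primary screen, cut at about 50% in these data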;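 further: plate controls were negative control wells for no effect and 2.5 mM tranylcypromine positive control for full effect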
Numbers without * were called inactive; nt = not tested or not shown.

SMILES	CYP2C9 inh	CYP2C9 act	CYP2C19 act	Measles CPE	CYP2C19 inh
CCOC(=O)C1CCN(S(=O)(=O)c2cnc[nH]2)CC1	98*	0	0.4	10	58*
CCn1c(SCC(=O)N2CCc3ccccc32)nnc1-c1c[nH]c2ccccc12	5	1	0.9	3	7
O=C(N/N=C/c1ccc(-c2ccccc2C(=O)O)o1)c1cccs1	nt	nt	nt	5	nt
C/C(=N/OCC(=O)NCCCCCCNC(=O)CO/N=C(/C)c1cccs1)c1cccs1	nt	nt	nt	26	nt
COc1ccc(/C=C/C(=O)O)cc1OC	nt	nt	nt	4	nt
COc1ccc(N2C(=O)C3CCCN3C2c2cccc(OC)c2OC)cc1 (centres undefined)	24	0.8	0.9	21	12
CC(C)(C)n1nnnc1CN(Cc1ccc(F)cc1)Cc1ccco1	87*	0.1	0.1	10	93*
CCOC(=O)C1C(=O)C=C(c2ccc([N+](=O)[O-])cc2)CC1c1ccccc1 (centres undefined)	75*	0.3	0.2	1	76*
Cc1noc(C)c1S(=O)(=O)N(CC(=O)Nc1ccc2c(c1)OCO2)c1ccc(C(C)C)cc1	-18	1.2	1.2	4	-22
Cn1ncc([N+](=O)[O-])c1C(=O)Nc1ccc(-c2nc3ccccc3[nH]2)cc1	41	0.6	0.4	7	62*
COc1ccc(C(=S)NCS(=O)(=O)c2ccc(C)cc2)cc1	nt	nt	nt	14	nt
Cc1ccc(S(=O)(=O)CNC(=S)c2cccc(C)c2)cc1	-90	1.9	0.1	11	94*
CN(CC(=O)NCc1ccc2c(c1)OCO2)S(=O)(=O)c1ccc(Br)s1	89*	0.1	0.3	3	70*
CCOC(=O)C1=C(NC#N)OC(C)=C(C)C1c1ccc(O)cc1 (centres undefined)	70*	0.3	0	21	96*
CC(C)(C)c1ccccc1NC(=O)Cn1c(=O)cnc2ccccc21	nt	nt	nt	10	nt
COC(=O)C1=C(C)N(c2ccc(F)cc2)C(=O)C1	3	1	0.4	0	60*
Cn1cc(Cl)c(C(=O)NC2CCCCCC2)n1	-34	1.3	0.3	6	67*
COc1ccc(CN2CCN(C(=O)c3cccs3)CC2)cc1	10	0.9	0.4	19	58*
CCCC(=O)OCCn1c(Br)nc2c1c(=O)[nH]c(=O)n2C	nt	nt	nt	35*	nt
COc1ccc(-n2nc(C(=O)O)c3ccccc3c2=O)c(OC)c1	-7	1.1	1	4	-3
Cc1ccc(S(=O)(=O)Nc2ccccc2C(=O)Nc2ccc(S(=O)(=O)Nc3nccc(C)n3)cc2)cc1	nt	nt	nt	3	nt
Cc1ccc(-n2ncc(C(=O)NCc3ccc4c(c3)OCO4)c2NC(=O)c2ccco2)cc1C	87*	0.1	0.4	0	64*
Cc1ccc(Cl)cc1NC(=O)COC(=O)C1CCCC1	30	0.7	0	3	96*
COC(=O)[C@H](C)NC(=O)COc1ccccc1	-4	1	1	8	-2
CCCCCCCN(C(=O)CCl)c1ccccc1C	nt	nt	nt	1	nt
SMILES	CYP2C9 inh	CYP2C9 act	CYP2C19 act	Measles CPE	CYP2C19 inh
CC(C)CNS(=O)(=O)c1ccc(CCC(=O)N2CCN(Cc3ccccc3)CC2)cc1	16	0.8	1	25	3
O=C(COC(=O)CCC1CCCC1)Nc1ccccc1Sc1ccccc1	nt	nt	nt	15	nt
CCOC(=O)c1c(C)c(C(=O)NC(C)COC)c(C)n1CC (centres undefined)	0	1	0.9	12	5
CCN(CC)c1ccc(C2C(C(=O)OCCOC)=C(C)NC3=C2C(=O)CCC3)cc1 (centres undefined)	37	0.6	0.6	14	45
O=C(COc1ccccc1)N(CCc1ccccc1)c1nc(-c2ccc(F)cc2)cs1	81*	0.2	1	nt	3
Clc1ccc(NNc2ccnc3cc(Cl)ccc23)cc1	80*	0.2	0.3	2	66*
CC(C)CCNC(=O)C1CC(c2cccc([N+](=O)[O-])c2)=NO1 (centres undefined)	-43	1.4	0.8	8	23
COc1ccc(C(=O)N2CCCC(c3nc(-c4ccc(OC)c(OC)c4)no3)C2)c(OC)c1 (centres undefined)	61*	0.4	0.6	22	40
CC1CCN(C(=S)c2cn(Cc3cccc(F)c3)c3ccccc23)CC1	nt	nt	nt	2	nt
COc1ccc(N(Cc2cc3ccccc3[nH]c2=O)C(=O)C2CCCO2)cc1 (centres undefined)	10	0.9	0.9	16	10
COc1ccc(OCC(O)Cn2ccnc2C)cc1 (centres undefined)	nt	nt	nt	5	nt
COc1ccc(OCc2cccc(C(=O)O)c2)cc1	97*	0	0	2	98*
CCN(CC)CC(=O)Nc1ccc2c(c1)N(C(=O)CN(CC)CC)c1ccccc1CC2	70*	0.3	0.9	2	12
O=C(NCC(=O)N(Cc1ccco1)C(C(=O)NC1CCCCC1)c1cccnc1)c1cccs1 (centres undefined)	29	0.7	0.4	12	57*
O=C(CCSc1ccc(Cl)cc1)N1CCOCC1	nt	nt	nt	18	nt
COc1ccc2[nH]c(=O)c(C(c3nnnn3C3CCCC3)N(C)C3CCCCC3)cc2c1 (centres undefined)	-7	1.1	1	3	1
CC1CC(=O)NN=C1c1ccc(N(C)C)c([N+](=O)[O-])c1 (centres undefined)	14	0.9	0.9	15	13
O=C(NC(=S)Nc1ccc(N2CCCCC2)cc1)c1cccs1	-3	1	1	9	-4
CCOC(=O)c1ccc(S(=O)(=O)N2CCN(CC3CC=CCC3)CC2)cc1 (centres undefined)	0	1	0.9	6	5
COc1ccc(C)c(S(=O)(=O)Nc2ccc(OCC(=O)O)cc2)c1	-17	1.2	1.1	13	-10
COc1ccc(CN2C(=O)/C(=C/c3ccncc3)SC2=S)cc1	nt	nt	nt	3	nt
CCOC(=O)c1ccccc1NS(=O)(=O)c1ccc(C)cc1	-31	1.3	0.4	4	60*
COc1ccccc1CNC(=O)C1CC(c2cccc([N+](=O)[O-])c2)=NO1 (centres undefined)	-150	2.5*	0.7	8	30
C=CCNCc1cccn1-c1ccccc1	3	1	0.9	3	8
N#C/C(=C/c1ccc(N2CCOCC2)c([N+](=O)[O-])c1)C(N)=O	21	0.8	0.8	3	18
Cc1ccc(N2C=Nc3ccc(C)c4nc(C)cc2c34)cc1	86*	0.1	0.3	6	68*
Cc1ccc2cccc(SCC(=O)NCC#N)c2n1	nt	nt	nt	14	nt
CCN1CCCC1CNC(=O)Cn1cccc1C(=O)c1ccccc1 (centres undefined)	-7	1.1	1.1	7	-9

Compound activity: PubChem BioAssay, several laboratories
